Test results published in PubChem BioAssay (NCI).
About 83,000 compounds went through this panel and 20% of them were active in at least one assay; those are over-represented in the sample as a whole.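 Method: cells in 96-well plates; compound added at one concentration; 48 h incubation; percent growth measured; values under 10 scored active.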 A number with no mark means an inactive call. Activity calls are given as the source filed them.

Assays:
Assay in all cases: NCI-60 one-dose screen, 48 h (100 = growth as untreated, 0 = no growth, -100 = all killed)
Conditions in all cases: 10 µM unless noted
BT-549 breast = tested on: BT-549 breast
MDA-MB-435 melanoma = tested on: MDA-MB-435 melanoma
SW-620 colon = tested on: SW-620 colon
MCF7 breast = tested on: MCF7 breast
HCT-116 colon = tested on: HCT-116 colon
HCC-2998 colon = tested on: HCC-2998 colon
KM12 colon = tested on: KM12 colon

SMILES | growth (BT-549 breast) | growth (MDA-MB-435 melanoma) | growth (SW-620 colon) | growth (MCF7 breast) | growth (HCT-116 colon) | growth (HCC-2998 colon) | growth (KM12 colon)
O=C1c2ccccc2C(=O)c2c1oc1c2c(=O)[nH]c2ccc(Cl)cc21 | 38% | 10.2% | -53% (active) | 0.704% (active) | -12.2% (active) | 65.1% | 0.119% (active)
COc1cc(C(=O)Nc2cc(OC)c3ccn(C)c3c2)cc2c1C[C@]1(C)CC[C@@H](O)C(C)(C)[C@H]1O2 | 8.8% (active) | -36.1% (active) | 2.19% (active) | 6.32% (active) | 12.6% | 37.4% | 27%
COC(=O)CCc1cc(O)c2c(c1)[C@@H](C(=O)OC)[C@H](c1ccc(O)c(O)c1)O2 | 51.7% | 4.1% (active) | 63.8% | 23.7% | 59.5% | 94.9% | 55.8%
COCCc1n(Cc2ccc3ccccc3c2)c2ccccc2[n+]1Cc1ccc2ccccc2c1 | -48.5% (active) | -87.5% (active) | -73.7% (active) | -68.1% (active) | -81.2% (active) | -78.1% (active) | -86.2% (active)
Cc1cc(Cl)cc(CN(Cc2ccccc2)Cc2c(O)ccc3ccccc23)c1O | 99% | 112% | 105% | 85% | 111% | 91.5% | 99.9%
O=c1[nH]c(-c2cccc(F)c2)cc2cc(F)ccc12 | 66.5% | -25.5% (active) | 26.9% | 13.6% | 25.4% | 44.6% | 23.6%
CCOC(=O)NCCc1nc2c([nH]1)c(=O)n(C)c(=O)n2C | 97.6% | 101% | 103% | 95.4% | 92.7% | 99.7% | 101%
COc1cc(-c2nn(-c3ccc(Br)cc3)cc2CO)ccc1O | 89.6% | 108% | 104% | 92.1% | 92.6% | 104% | 91.7%
COc1cc(/C=C/C(=O)c2cccs2)ccc1OCc1ccc(Cl)nc1 | 91.4% | 76.7% | 58.2% | 9.24% (active) | 75.1% | 99.8% | 28.5%
NCCCn1c2c(c3cc(-c4ccn[nH]4)ccc3c1=O)C(=O)c1ccccc1-2 | 77.3% | 63% | 24.6% | 13% | 19.1% | 60.6% | 38.7%
Nc1c(C(=O)Nc2ccccn2)sc2nc3c(cc12)C(=O)CCC3 | 53.5% | -42.9% (active) | 23.7% | 22% | 26.3% | 49.3% | 16.3%
O=C1C(Cl)=C(NCCCN(CCCNC2=C(Cl)C(=O)c3ccccc3C2=O)C2=C(Cl)C(=O)c3ccccc3C2=O)C(=O)c2ccccc21 | 85.6% | -86.5% (active) | 47.6% | -19.9% (active) | 4.83% (active) | 92.4% | 80.1%
CC(C)C[C@H](C(=O)O)N(C)C(=O)[C@@H]1CCCN1C(=O)[C@H](C)OC(=O)[C@H](CCC(N)=O)NC(=O)[C@@H]1CCC(=O)N1 | 94.2% | 106% | 106% | 85.2% | 99.2% | 108% | 100%
COc1cc(N=Nc2cc(S(=O)(=O)O)cc3cc(S(=O)(=O)O)cc(O)c23)c(C)cc1N=Nc1c(S(=O)(=O)O)cc2cc(Nc3ccccc3)ccc2c1O | 103% | 109% | 108% | 103% | 98.4% | 105% | 102%
C=C1C(=O)O[C@H]2[C@H]1CC/C(COC(=O)CCCCCCC(=O)OC/C1=C/CC[C@@]3(C)O[C@H]3[C@H]3OC(=O)C(=C)[C@@H]3CC1)=C\CC[C@@]1(C)O[C@@H]21 | 49.4% | 40.4% | 14.8% | 14.8% | -40.6% (active) | 89.3% | 61.5%
O=CN1N=C(c2ccc(F)cc2)CC1c1cccc(Nc2ccnc3cc(C(F)(F)F)ccc23)c1 (stereo not drawn) | 44.3% | 58.2% | 79.1% | 25.3% | 41.8% | 76.3% | 55.9%
COc1ccc(-n2cc(-c3ccc(Cl)c(Cl)c3)[nH]c2=O)cc1OC | 94.2% | 99.7% | 73.5% | 84.7% | 90.4% | 96% | 95.3%
CCOC(=O)c1ccc(Nc2ncnc3ccc(NC(=O)c4ccccc4)cc23)cc1 | 86.5% | 91.1% | 96% | 75.7% | 91.4% | 97.3% | 75.2%
COc1ccc(C(=O)c2cc(OC)c(C)c(OC)c2)cc1OC(=O)CCl | 15.6% | -17.2% (active) | 24.1% | 13.4% | 10.2% | 24.9% | 19.1%
N#Cc1nc(-c2ccccc2)oc1S(=O)(=O)NCC(c1ccc(Cl)cc1)N1CCCCC1 (stereo not drawn) | 77.6% | 64.3% | 26.5% | 35% | 27.3% | 107% | 80.6%
COc1ccc(-c2cs/c(=N\N=C\c3ccc(O)cc3O)n2/N=C/c2ccc(O)cc2O)cc1 | -10.4% (active) | -32.8% (active) | -51.3% (active) | -11.5% (active) | -52.8% (active) | 4.8% (active) | -51% (active)
O=C1C(=O)c2c(nc3ccc(Br)cn23)-c2ccccc21 | -86.8% (active) | -94% (active) | -79.6% (active) | -54.1% (active) | -88.9% (active) | -82.5% (active) | -41.5% (active)
CC(=O)OCC1OC(OC2C(COC(C)=O)OC(OCCC[S-])C(OC(C)=O)C2OC(C)=O)C(OC(C)=O)C(OC(C)=O)C1OC(C)=O.[Au+].c1ccc(CN2[CH-]N(Cc3ccccc3)C(c3ccccc3)=C2c2ccccc2)cc1 (stereo not drawn) | 25.3% | 18.9% | 18.5% | 7.42% (active) | 9.17% (active) | 45.2% | 26.7%
O=C(O)C(C(=O)O)c1cccc2ccccc12 | 102% | 102% | 99.1% | 98.1% | 102% | 104% | 109%
O=C1CCC23OC(c4ccccc4N12)C(O)C(O)C3O (stereo not drawn) | 111% | 110% | 103% | 100% | 84.9% | 94.5% | 104%
C=C1C(=O)O[C@H]2[C@H]1CC/C(COC(=O)CCCCCCCCC(=O)OC/C1=C/CC[C@@]3(C)O[C@H]3[C@H]3OC(=O)C(=C)[C@@H]3CC1)=C\CC[C@@]1(C)O[C@@H]21 | 2.59% (active) | 8.17% (active) | 2.58% (active) | -37% (active) | -62.7% (active) | 44.2% | 20.2%
NC(=O)C(O)(c1ccccc1)c1ccccc1 | 113% | 103% | 96% | 91.5% | 103% | 98.5% | 96.9%

SMILES | growth (BT-549 breast) | growth (MDA-MB-435 melanoma) | growth (SW-620 colon) | growth (MCF7 breast) | growth (HCT-116 colon) | growth (HCC-2998 colon) | growth (KM12 colon)
CC(=O)OC[C@]12CC[C@@H](c3cn(Cc4ccc(Cn5cc([C@@H]6CC[C@]7(COC(C)=O)CC[C@]8(C)[C@H](CC[C@@H]9[C@@]%10(C)CC[C@H](OC(C)=O)C(C)(C)[C@@H]%10CC[C@]98C)[C@@H]67)nn5)cc4)nn3)[C@@H]1[C@H]1CC[C@@H]3[C@@]4(C)CC[C@H](OC(C)=O)C(C)(C)[C@@H]4CC[C@@]3(C)[C@]1(C)CC2 | 91.4% | 105% | 106% | 92.1% | 109% | 104% | 106%
Cc1cnc(SCc2ccc(Cl)cc2)[nH]c1=S | 108% | 104% | 111% | 95.6% | 101% | 108% | 96.3%
COc1ccc2c(c1)C1(C(=O)N2)C(C#N)=C(c2ccccc2)Nc2c1c(-c1ccccc1)nn2-c1ccccc1 (stereo not drawn) | 84.5% | 55.3% | 8.54% (active) | 18.1% | 4.04% (active) | 58.1% | 39.7%
COc1ccc(-n2nc(C(=O)NCC(=O)O)nc2-c2ccccc2)cc1 | 94.2% | 111% | 112% | 98.2% | 101% | 118% | 108%
CCSc1nc(Cl)c(C#N)c(-c2ccc(F)cc2)n1 | 103% | 91.8% | 93.3% | 85.1% | 91.8% | 102% | 97.9%
CCOCc1nc2ccccc2c(=O)[nH]1 | 106% | 103% | 97.1% | 94.9% | 98% | 105% | 103%
C=C1C(=O)O[C@H]2[C@H]1CC/C(COC(=O)N1CCC[C@H]1C(=O)Nc1ccc(OC)c(C(N)=O)c1O)=C\CC[C@@]1(C)O[C@@H]21 | 38.5% | 44.3% | 2.83% (active) | 12.1% | 14.8% | 94.8% | 67.2%
COc1ccc(C2CC(c3ccc(OC)cc3O)=NN2c2ccc(S(N)(=O)=O)cc2)cc1 (stereo not drawn) | 58.2% | 36.8% | 50.6% | 13.7% | 20.5% | 54.4% | 23.7%
CC(C)(C)c1ccc(O)c(Cc2cc(C(C)(C)C)ccc2O)c1 | 113% | 107% | 105% | 72.5% | 88.6% | 103% | 100%
O=C(Nc1cc(=O)[nH]c(=O)[nH]1)C(Cl)Cl | 107% | 110% | 100% | 97.1% | 107% | 92.4% | 107%
O=C(O)c1cc(N=Nc2ccc(-c3ccc(N=Nc4c(S(=O)(=O)O)cc5ccc(Nc6ccccc6)cc5c4O)cc3)cc2)ccc1O | 115% | 106% | 102% | 92.3% | 105% | 89.8% | 99.6%
O=C(NC[C@H](O)CN1CCc2ccccc2C1)c1cc(NC2COC2)ncn1 | 97.8% | 95.1% | 93.8% | 80.2% | 86.7% | 98.8% | 98.1%
O=C(O)CCNC1CCCCC1 | 99.6% | 117% | 101% | 87.5% | 92.6% | 86.4% | 99.7%
COC(=O)/C=C1\SC(=Nc2ccc(F)cc2)N(CCc2c[nH]c3ccccc23)C1=O | 88.4% | 114% | 106% | 74.9% | 87.8% | 102% | 100%
CCN1CCN(Cc2ccc(NC(=O)c3cccc(C#Cc4cccc5[nH]nc(N)c45)c3)cc2C(F)(F)F)CC1 | 3.52% (active) | -91.2% (active) | -76% (active) | -77.8% (active) | -96.5% (active) | -87.4% (active) | -75% (active)
[2H]c1cc2c(c([2H])c1F)/C(=C/c1[nH]c(C)c(C(=O)NCCN(CC)CC)c1C)C(=O)N2 | 67.6% | 34% | 25.7% | 38.5% | 34.1% | 69.7% | 1.85% (active)
CNS(=O)(=O)c1cccc(-c2ccc3c4c(n(C)c(=O)c3c2)-c2ccccc2C4=O)c1 | 76.6% | 74.5% | 46.4% | 18.5% | 36.4% | 90.6% | 40.7%
COc1c(O)cc2oc3cc(O[C@@H]4OC(C)[C@@H](O)[C@H](O)C4O)c(CC=C(C)C)c(O)c3c(=O)c2c1CC=C(C)C (stereo partly drawn) | 99.3% | 97.9% | 101% | 76% | 94.1% | 94.8% | 87.8%
CN(C)CSc1nc2ccccc2s1 | 81.1% | 99.9% | 104% | 87.3% | 89.7% | 97.7% | 98.3%
COc1ccccc1N1CCN(CCCOc2ccc(C(=O)/C=C3/C(=O)Nc4ccccc43)cc2)CC1 | 68.1% | 73% | 70.6% | 49.7% | 34.4% | 60.2% | 59.4%
Cc1nc2sc(C(=O)Nc3cccc4ccccc34)c(N)c2cc1C(C)O (stereo not drawn) | 26.2% | -33.7% (active) | 30.5% | 17.8% | 8.51% (active) | 15.7% | 18.2%
CCc1c(C(=O)N[C@@H](C(=O)OCc2ccccc2)C(C)O)[nH]c2ccc(Cl)cc12 (stereo partly drawn) | 90.8% | 87.9% | 54.4% | 65.6% | 18.9% | 101% | 77.3%
COc1cc(C(C)c2ccc3c(ccn3C)c2)cc(OC)c1OC (stereo not drawn) | 12.7% | -40.6% (active) | 28% | 14.6% | 5.43% (active) | 23.4% | 10.3%
C#Cc1ccccc1NC(=O)c1sc2nc3c(cc2c1N)CCCCCC3 | 37.3% | 74.5% | 27.6% | 58.4% | 75.5% | 104% | 42.7%
O=c1cc(/C=N\Nc2nc(-c3ccc(Cl)cc3Cl)cs2)c2cc(Cl)ccc2o1 | 96.7% | 105% | 104% | 78.2% | 80% | 105% | 94.3%
CCOC(=O)C1=C(C)n2nc(CC#N)c(C#N)c2NC1c1ccc(Cl)cc1 (stereo not drawn) | 92% | 100% | 97.5% | 90.2% | 101% | 99.9% | 85.4%
C/C(=N\NC(=O)c1ccncc1)c1ccc(N)cc1 | 93.2% | 102% | 101% | 95.9% | 99.6% | 106% | 106%
